Measurements reported in PubChem BioAssay AID1347416 (National Center for Advancing Translational Sciences (NCATS), 2020).
Among all 4,100 compounds or so, about 1,600 (39%) were called active. Another 25% or so got no clear call; they are omitted. The list shows a part of the results. Values without a mark were called inactive. Calls come from the whole dose curve; as a rule, active = well fitted inhibition curve with a large enough effect; inconclusive = small, poorly fitted or top-dose-only effect; inactive = no such curve, though single readings can be large or run the other way.

Test: qHTS Validation assay for Inhibitors of Plasmodium falciparum Dd2 growth in vitro; note: nearly all actives have a fitted effect of over 70% in size
Settings: P. falciparum Dd2 in RBCs, SYBR Green growth, 72 h; series mostly up to 28.7 µM; activity change, negative = inhibition: at the top concentration
Description: Malaria, a parasitic disease spread to humans through the bite of a Plasmodium infected Anopheles mosquito, continues to be a global health burden affecting millions of people, with an estimated 228 million cases and 405,000 deaths in 2018. Concerns about safety and limitations of current antimalarial treatments strongly emphasize the need to develop new therapeutic options. The scarce number of chemotypes and validated drug targets with efficacy against the liver stage, have hindered development of new antimalarials. To address this, a chemoprophylactic drug discovery effort was conducted through a combined phenotypic high-throughput asexual blood stage and liver stage screen, providing a robust foundation to identify liver-stage active lead chemotypes. Compounds were initially screened against Plasmodium falciparum Dd2 strain parasites using a in vitro SYBRGreen-1 based 72 hr proliferation assay to identify novel chemotypes to advance to liver stage assays. NIH/NCATS Early Translation Branch Assay Submitter (PI): Anton Simeonov Ph.D.
[…] Assay Protocol: PROTOCOL TABLE (as described by Inglese et al., 2007) SEQUENCE No. (e.g., 1, 2, 3, etc.); PARAMETER (e.g., Cells, Incubation, Reagent, etc.); VALUE; DESCRIPTION SEQUENCE, Parameter, Description 1; Reagent; 3 uL complete malaria growth medium, 1536 TC treated Black clear bottom plate 2; Controls; 23 nL positive control artesunate (300 nM final) to column 1; Neutral control DMSO to columns 2-4 3; Compound; 23 nL of compounds in dose response concentration (29 uM to 0.5 nM final) 4; Reagent; 5 uL malaria infected red blood cells (2.5% hematocrit final, 0.3% parasitemia 5; Time; 72 hours at 37C (5% O2, 5% CO2, 90% N2; 95% Rh) 6; Reagent; 2 uL lysis buffer/SYBRGreen-1, 25 sec shake immediately following dispense 7; Time; ~16 hours at 37C (5% O2, 5% CO2, 90% N2; 95% Rh) 8; Detector; EnVision (PerkinElmer) bottom read at 485/14nm excitation and 535/25 nm emission NOTES (numbers refer to sequence above): 1; Complete Malaria Growth Media: 1X RPMI-1640 w/L-glutamine, 5.5g/L Albumax II, 367 uM Hypoxanthine, 25 mM HEPES, 0.25% Sodium Bicarbonate, 35 uM Gentamicin sulfate 2; Controls were added using the Kalypsis Pintool (Wako USA) equipped with 1536 pinhead 3; Compounds were added in a 7-point, titration with a high final concentration of 29 uM by Pintool from seven inter-plate titrations of library plates and two DMSO control plates at the beginning and end (see Yasgar et al., 2008). 4; Red blood cells infected with Plasmodium falciparum Dd2 parasites were used. 6; Lysis buffer: 20 mM Tris-HCl, 10 mM EDTA, 0.16% Saponin, 1.6% Triton-X, 10X SYBR Green. REFERENCE: Inglese J, Shamu CE, Guy RK. 2007. Reporting data from high-throughput screening of small-molecule libraries. Nat Chem Biol. doi:10.1038/nchembio0807-438 Yasgar A, Shinn P, Jadhav A, Auld D, Michael S, Zheng W, Austin CP, Inglese J, Simeonov A. 2008. Compound Management for Quantitative High-Throughput Screening. J Lab Autom 13:79-89. doi:10.1016/j.jala.2007.12.004
% is set by controls: 0 for no effect and ±100 for the full control effect; potency is the fitted concentration of half-maximal effect.

SMILES	Potency	activity change, negative = inhibition
OC(CN1CCN(c2ccccn2)CC1)Cn1c2ccc(Cl)cc2c2cc(Cl)ccc21 (stereo not given)	2.99 µM (active)	–
CC(C(=O)N1CCCN(c2cc(-c3ccc(Cl)cc3)[nH]n2)CC1)c1ccccc1 (stereo not given)	–	-15.7%
CCOC(=O)c1c(S(=O)(=O)N2CCCC(C(=O)N3CCN(c4cc(C)ccc4C)CC3)C2)c(C)n(C)c1C (stereo not given)	1.5 µM (active)	–
CC(C)(C)N1C(=O)c2ccc(C(=O)Nc3ccc(-c4nc5ccccc5[nH]4)cc3)cc2C1=O	6.68 µM (active)	–
Cc1cccc(Nc2nc(NCc3ccco3)c3ccccc3n2)c1	4.73 µM (active)	–
C=C(C)COc1ccc(-c2ncncc2-c2ccc(Br)cc2)c(O)c1	–	-25.8%
COc1cccc(NC(=O)Cn2cccc2-c2nc(-c3ccc(OC)c(F)c3)no2)c1	6.68 µM (active)	–
N#Cc1c2c(c(NCc3ccco3)n3c1nc1ccccc13)CCC2	2.37 µM (active)	–
Cc1ccc(-c2[nH]n3c(=O)c4c(nc3c2C)CCCC4)cc1	2.99 µM (active)	–
O=C(Cc1ccccc1)N1CCCC2(CC(c3cccc(C(F)(F)F)c3)=NO2)C1 (stereo not given)	–	-13.8%
CCCC(=O)NCCc1noc(-c2ccccc2)n1	–	30.7%
Cc1cccc(OCC2(CNCc3cccnc3)C[C@@H](O)[C@@H](O)C2)n1 (stereo not given in full)	–	26.5%
C/C(=N\Nc1nc(-c2ccccc2O)nc2ccccc12)c1ccccc1	0.75 µM (active)	–
O=C(Cn1c(=O)n(Cc2ccc(C(=O)NCc3ccc4c(c3)OCO4)cc2)c(=O)c2ccccc21)Nc1cccc(Cl)c1	5.96 µM (active)	–
CC1(c2ccccc2)CC(c2ccccc2)=Nc2nonc2N1 (stereo not given)	5.31 µM (active)	–
CC(C)(C)CC(=O)Nc1ccc(S(=O)(=O)N2CCCC2)cc1	–	23.1%
CCc1ccc(NC(=O)N2CC(C(=O)N(C)C)C3(CCOCC3)C2)cc1 (stereo not given)	–	2.4%
CCOC(=O)c1ccc(Nc2nc3nonc3nc2Nc2cccc(C)c2C)cc1	8.41 µM (active)	–
CCC(=O)Nc1ccc2nnc(-c3ccc(C(=O)Nc4ccc5c(c4)OCCO5)cc3)n2c1	7.5 µM (active)	–
COc1cc(/C=C(\C#N)c2nc3ccccc3[nH]2)ccc1OCc1ccc(F)cc1	5.31 µM (active)	–
CCN1C(=O)C2CC3(CCN(C(=O)CCc4nc5ccccc5[nH]4)CC3)CN2C1=O (stereo not given)	–	13.2%
COc1cc(/C=C(\C#N)c2nc3ccccc3[nH]2)cc(Cl)c1OCc1ccccc1Cl	5.31 µM (active)	–
Cc1ccccc1C(=O)NC(CC(C)C)C(=O)OCC(=O)c1c(N)n(C)c(=O)n(C)c1=O (stereo not given)	2.66 µM (active)	–

SMILES	Potency	activity change, negative = inhibition
CC(=O)N1CCc2cc(S(=O)(=O)CCC(=O)N3CCC(CCOc4ccccc4)C3)ccc21 (stereo not given)	–	-21.9%
Cc1ncc(CN2CCC(C(=O)Nc3ccc(-n4cccn4)cc3)CC2)s1	4.73 µM (active)	–
Cc1cccc(CC(=O)N2CCC3(CC2)CC(O)CCO3)c1 (stereo not given)	–	22.4%
CCOC(=O)c1c(CNc2ccncc2)n(C)c2cc(Br)c(O)cc12	2.66 µM (active)	–
CCc1ccc(N2CC(c3noc(-c4nccc5ccccc45)n3)CC2=O)cc1 (stereo not given)	–	9.68%
O=c1[nH]c(N2CCOCC2)nc2c1CCN(Cc1cccc(C(F)(F)F)c1)CC2	–	-22.4%
Cc1cccc(NC2=C/C(=N/S(=O)(=O)c3cccs3)c3ccccc3C2=O)c1	0.168 µM (active)	–
COc1cc2nc(Nc3ccc(C)c(Cl)c3)nc(N)c2cc1OC	2.11 µM (active)	–
CCOc1ccc(NC(=O)Nc2cc(OCC(F)(F)F)cc(OCC(F)(F)F)c2)cc1	13.3 µM (active)	–
Cc1nn2c(c1-c1ccccc1-c1ccccc1)N(CCC(C)C)CCC2	0.243 µM (active)	–
O=C1CC(c2ccccc2)N(Cc2ccncc2)CCCN(C(=O)Nc2ccccc2F)CCN1 (stereo not given)	1.68 µM (active)	–
O=C(Nc1ccc(F)cc1)N1CCOc2ccc(CN3CCc4ccccc4C3)cc2C1	8.41 µM (active)	–
COc1ccc(CNC(=O)C2=C(C)C(=O)OC23CCC(C)CC3)cc1 (stereo not given)	–	4.46%
Cc1ccc(S(=O)(=O)c2nnn3c2nc(N2CCN(c4ccccn4)CC2)c2ccccc23)cc1	7.5 µM (active)	–
Cc1cc(N2CCN(C)CC2)nc2ccc(NC(=O)c3ccc(Br)o3)cc12	6.68 µM (active)	–
Cc1nc(-c2ccccc2OC2CN(S(=O)(=O)Cc3ccccc3F)C2)no1	–	-13%
COc1cccc(OC)c1CN1CCC2(CC1)CC(O)CCO2 (stereo not given)	–	-0.9%
Cc1nn2c(c1-c1ccccc1Oc1ccccc1)N(C(=O)Cc1cccc(F)c1)CCC2	–	-17.3%
O=C(Nc1cnc2ccccc2c1)c1cccc(-n2cnnn2)c1	2.66 µM (active)	–
Cc1ccccc1CN1CCc2nc(C(=O)NCCOc3ccccc3)oc2CC1	–	21.9% [at 43.1 µM]
N#Cc1ccccc1CN1CCC([C@@H]2CNC[C@H]2CO)CC1	–	24.7%
Cc1ccc(NC(=O)CCS(=O)(=O)c2cc(Br)cc3c2N(C(=O)C2CC2)CC3)cc1	2.37 µM (active)	–
